Experimental findings from ChEMBL document CHEMBL4513216, “Probing the Open Global Health Chemical Diversity Library for Multistage-Active Starting Points for Next-Generation Antimalarials” (ACS Infect Dis, 2020) are described below.

Among all 69,000 compounds or so, about 8,600 (12%) showed an effect of 50% or more. The sample as a whole holds a higher share of strong results than the screen did.

This test concerns Plasmodium berghei. As to the kind of experiment: Screen against P. berghei liver stage (PbLuc), transformed with Luciferase, at 10uM. It counts as functional, HepG2. To be noted: tested at 10 uM.
Turning to `Cc1cccc(CN2CCOC3(COCCN(CCN(C)C)C3)C2)n1` (stereo not drawn), the INHIBITION stood at 48.4%.

For `CCCC(=O)N1CCOC2(COCCN(CC(=O)NC)C2)C1` (stereo not drawn), the INHIBITION is given as 3.25%.

In the case of `O=c1oc(-c2cccs2)nn1CC(O)c1ccccc1` (stereo not drawn), the INHIBITION is 0.547%.

Take `O=C(O)c1cc(NS(=O)(=O)c2ccc(Cl)s2)ccc1N1CCOCC1`: the INHIBITION is reported as 20%.

Regarding `CCN(Cc1noc(C2CCC2)n1)C(=O)CCc1cc2n(n1)CCNC2`, the INHIBITION is 11.9%.

Regarding `O=S(=O)(c1cccs1)N1CCN(Cc2nc(-c3ccco3)cs2)CC1`, the INHIBITION came to 57.1%.

For the compound `CC(C)N1C(=O)CN(CCOCCO)CC1(C)C`, the INHIBITION turned out to be 23.1%.

In the case of `CN(CCn1cncc1-c1cnc(N2CCOCC2)nc1)C1CCCC1`, the INHIBITION was determined as -11.05%.

With `O=C(NCCc1nncn1C1CC1)C1SCCc2ccccc21` (stereo not drawn), the INHIBITION is reported as -4.13%.

Regarding `Cn1ncc2c(=O)[nH]c(CN3CCCc4cc(F)ccc43)nc21`, the INHIBITION is reported as 31.7%.

Regarding `COc1cc(N2CCN(CC3CC3)c3nc(C)ccc3C2)ncn1`, the INHIBITION is on record as 69.3%.

Regarding `Cc1oc(-c2ccco2)nc1CN1CCc2cncnc2C1`, the INHIBITION came to 45.4%.

Regarding `CCc1ocnc1C(=O)N1CCN(c2ccc3ccccc3c2)CC1`, the INHIBITION is 26.5%.

On to `CC(=O)N1CCO[C@@H]2CN(S(=O)(=O)c3ccc(F)cc3)CC[C@@H]2C1`, for which the INHIBITION is listed as 45.4%.

Turning to `CN(C)c1nc(N)nc(CN2CCC(c3ccccc3)CC2)n1`, the INHIBITION is given as 67.8%.

Consider `CN(C)C(=O)c1cnc2n1CCN(Cc1ccsc1)C2`, for which the INHIBITION was 3.11%.

In the case of `Cc1cc(C)n(NC(=O)c2ccc(Cl)cc2Cl)c(=O)c1`, the INHIBITION is reported as 60.4%.

Take `Cc1cnc(N2CCOC(C(=O)NCc3ccccc3)C2)s1` (stereo not drawn): the INHIBITION is given as 12.8%.

On to `Cc1occc1C(=O)N1C[C@@H]2CCCO[C@@H]2[C@H](NC(=O)CC2CC2)C1`, for which the INHIBITION is reported as 62.9%.

Turning to `COc1c(C)cnc(CN2CCOC(Cn3nc(C)cc3C)C2)c1C` (stereo not drawn), the INHIBITION is given as -21.7%.

Consider `O=C(NC1CC1)C1[C@H]2CN(Cc3ccc(-c4cc[nH]n4)s3)C[C@@H]12` (stereo partly drawn), for which the INHIBITION was 33.3%.

For `CSc1ccc(CN(CCO)Cc2nccn2C)cc1`, the INHIBITION was 43.9%.

For the compound `CC(C)(C)CN1CCOC[C@H]1c1nc(-c2cccc(F)c2)c[nH]1`, the INHIBITION is recorded as 64.8%.

`COc1ccccc1NC(=O)CCNC(=O)c1ccoc1`: the INHIBITION is -37.8%.

On to `CN(Cc1ccco1)C(=O)CN1CCOC(Cn2cncn2)C1` (stereo not drawn), for which the INHIBITION is recorded as -0.219%.

In the case of `O=C(NC1CCNCC1)C1(N2CCCCC2)Cc2ccccc2C1`, the INHIBITION is reported as 26.9%.

Regarding `CCCC(NC(=O)NCc1cccc(N(C)C)n1)c1ccccn1` (stereo not drawn), the INHIBITION was found to be 58.5%.

Regarding `CN1CCC(Cc2cnc(CNC(=O)Cc3cccc(F)c3)cn2)CC1`, the INHIBITION is listed as 26.75%.

`CC(C)c1cnc(CN2CCCC(c3cc(C(N)=O)[nH]n3)C2)o1` (stereo not drawn): the INHIBITION was determined as -0.113%.

Turning to `CC(Nc1cccc(CN2CCOC2=O)c1)C(=O)Nc1ccccc1` (stereo not drawn), the INHIBITION was 35.4%.

In the case of `Cc1ccnc(OC[C@]23COC[C@H]2CN(C(=O)Cc2ccsc2)C3)n1`, the INHIBITION is given as -39.9%.

For `Cc1nc(CCCNC(=O)C2CC(=O)N(C3CCCC3)C2)sc1C` (stereo not drawn), the INHIBITION was 44.7%.

As to `Cc1cnn(CC2CCCN2C(=O)c2cccc(F)c2F)c1` (stereo not drawn), the INHIBITION came to -65.3%.

For the compound `CC(C)OCCCNC(=O)C1CCCN(c2ccc3nncn3n2)C1` (stereo not drawn), the INHIBITION is on record as 32.3%.

For the compound `COc1ccc(C(=O)C2CCCN(c3cnccn3)C2)c(C)c1` (stereo not drawn), the INHIBITION worked out at 25.5%.

Take `c1ccc(-c2cc(CN3C[C@H]4CC[C@H]3C4)on2)cc1`: the INHIBITION was -0.27%.

For the compound `CN(Cc1ccccc1F)Cc1cc2c(cc1Br)OCCO2`, the INHIBITION is on record as 76.2%.

For the compound `Cc1cc(C)c2c(N3CCC(C(=O)N4CCCC4)CC3)ncnc2n1`, the INHIBITION is 42.8%.

Consider `O=C1OC2(CCNCC2)CN1CC(=O)N1CCCC1c1ccco1` (stereo not drawn), for which the INHIBITION came to 16.8%.

As to `c1cc(CN2CCC3(CC2)COC(COCC2CC2)C3)co1` (stereo not drawn), the INHIBITION is -17.1%.

Consider `Cc1cccc(N2CCC3(CCN(C(=O)c4cccnc4)CC3)C2)n1`, for which the INHIBITION is 19.5%.

Take `Cc1ccc(N(C)S(=O)(=O)c2cc(C(=O)O)cs2)c(C)c1`: the INHIBITION was -42.1%.

On to `CCC(C(=O)Nc1ccc(-c2nc(C)n[nH]2)cc1)N1CCCC1=O` (stereo not drawn), for which the INHIBITION was found to be 59.1%.

Regarding `CO[C@H]1CN(Cc2nc3ccccc3n2C)C[C@@]12CCCO2`, the INHIBITION was determined as 25.64%.

Consider `O=c1c(NCc2ccco2)c(NCC(O)CN2CCOCC2)c1=O` (stereo not drawn), for which the INHIBITION is 48.9%.

With `CN(Cc1ccccc1)C(=O)CN1CCCC(Cn2cncn2)C1` (stereo not drawn), the INHIBITION turned out to be -25.9%.

On to `Cc1nc(C)c(CC(=O)NCc2ccc(F)cc2)s1`, for which the INHIBITION amounted to -2.39%.

`O=C(C1CC1)N1C[C@H]2CNC[C@@]2(C(=O)NCCCc2ccccc2)C1`: the INHIBITION is 32.5%.

Turning to `Cc1cc(C(=O)NCc2cccn2C)nn1C`, the INHIBITION was found to be 9.55%.

As for `O=C(NCCN1CCOCC1)c1ccnn1-c1ccc2ccccn12`, the INHIBITION turned out to be 94%.

Consider `Cc1nc(=O)c2ccccc2n1C1=CCN(CC(=O)NC(C)C)CC1`, for which the INHIBITION is 23.9%.

As to `O=C1CC2(CCSC2)C(=O)N1Cc1ncc(-c2cccc(F)c2)o1` (stereo not drawn), the INHIBITION was -26.8%.

In the case of `CCS(=O)(=O)N1CCC2(CN(c3cccc(F)c3)C(=O)CN2C)C1` (stereo not drawn), the INHIBITION is reported as 19.4%.

For `COc1ccc(OCCc2cc(C3CNCCO3)nn2C)cc1` (stereo not drawn), the INHIBITION is given as -5.8%.

`CC(Cn1cccn1)NC(=O)c1cccs1` (stereo not drawn): the INHIBITION was -40.2%.

Consider `O=C(CCN1CCCCO1)N1CC[C@H](O)[C@@H](O)C1`, for which the INHIBITION is 28.7%.

With `CCN1CCO[C@@H]2CN(C(=O)c3ccc4[nH]ccc4c3)CC[C@@H]2C1`, the INHIBITION came out at 52.1%.

For the compound `CN(C)C(=O)CN1CCC(c2cncc(-c3cccc(Cl)c3)n2)CC1`, the INHIBITION is 0.301%.

Take `Cc1cnn(Cc2cc(F)ccc2F)c1NC(=O)CNC(=O)C1CC1`: the INHIBITION was 72.3%.

`CN(CCOc1cccc(F)c1)CC(=O)Nc1ccncc1`: the INHIBITION is 21.55%.

Regarding `Cc1noc(C(C)Nc2ccc(N3CCOCC3)cc2C)n1` (stereo not drawn), the INHIBITION came to 23.1%.

Regarding `CN(C(=O)c1ccn(C)n1)[C@@H]1CCC[C@@H](Oc2ccccc2)[C@@H]1O`, the INHIBITION is given as 35.2%.

Consider `OC(CN1CCC(c2ccn[nH]2)CC1)c1cccc(C(F)(F)F)c1` (stereo not drawn), for which the INHIBITION is given as -33.9%.

On to `COCC(=O)N1CCC(c2cc(C(F)(F)F)c3c(C)noc3n2)CC1`, for which the INHIBITION is on record as 9.93%.

Consider `CSc1ccc(NCc2csc(C)n2)cc1F`, for which the INHIBITION was -35%.

Consider `CS(=O)(=O)c1ccc(-c2nc(C(=O)N3CCCC3)n3ccccc23)cc1`, for which the INHIBITION stood at -42.9%.

Regarding `Cc1ccc(-c2nc(CN3CCN(CCO)CC3)co2)cc1`, the INHIBITION is given as 27.4%.

As to `CN1CCN(C(=O)c2cnn(-c3ccccc3Cl)c2)CC1`, the INHIBITION is given as 14.1%.

As for `C[C@@H]1CN(CC(C)(C)N2CCCCC2)C[C@@]1(O)C1CC1`, the INHIBITION turned out to be 31.7%.

As for `O=C(c1ccco1)N1CCC12CCN(c1ncc(F)cn1)CC2`, the INHIBITION is 58%.

Turning to `CCc1nc(CCn2ccc3nc(OC)c(C#N)cc3c2=O)no1`, the INHIBITION is recorded as 32.3%.

Take `Cc1noc(CNC(=O)CN(C)c2nc3c(F)cccc3s2)n1`: the INHIBITION came out at 47%.

Regarding `CC(C)C1CN(C(=O)c2ccn(C)c(=O)c2)c2ccccc2N1` (stereo not drawn), the INHIBITION is listed as -36.7%.

On to `Cc1cc(C(F)(F)F)nn1CCCNC(=O)C1CCN(S(C)(=O)=O)CC1`, for which the INHIBITION came to 0.87%.

Regarding `O=C(C1=COCCO1)N1CC(Oc2nc3c(C(F)(F)F)cccc3s2)C1`, the INHIBITION came to 81.1%.

Consider `c1cc(CCNc2ccc(CC3CCNC3)cn2)ccn1` (stereo not drawn), for which the INHIBITION is listed as 19.3%.

As for `CN1CC2(CCN(C(=O)c3ccc(=O)n(C)c3)CC2)CC1=O`, the INHIBITION is listed as 50.5%.

As to `FC(F)Oc1ccccc1CN1CCCC(c2nccn2CC2CC2)C1` (stereo not drawn), the INHIBITION was determined as 74.5%.

`CN(C)C(=O)c1nc(-c2ccc(S(C)(=O)=O)cc2)c2ccccn12`: the INHIBITION came to 17.6%.

In the case of `CCC(C(=O)NCc1csc(N2CCOCC2)n1)n1cccn1` (stereo not drawn), the INHIBITION was 57.5%.

As to `CC(=O)N1CCC(c2cncc(Cl)n2)CC1`, the INHIBITION turned out to be 1.62%.

As to `COc1ccc(NC(C)C(=O)NCCc2cccs2)cc1F` (stereo not drawn), the INHIBITION was 38.5%.

Consider `Nc1nc(CCNc2ncnc3c2CCN(C(=O)C2CC2)C3)cs1`, for which the INHIBITION was -66.7%.

`CCCc1noc(CNc2ccc(C(=O)N3CCCC3)cc2C)n1`: the INHIBITION is given as 12.7%.

With `O=C(c1cccc(F)c1)N1CCc2ncc(Cn3cccn3)n2CC1`, the INHIBITION is listed as 3.58%.

In the case of `O=C(c1cccc(CNS(=O)(=O)c2ccc(F)cc2)c1)N1CCCC1`, the INHIBITION is given as 15.6%.

For the compound `O=C(NCCc1nnc2n1CCC2)NCC1(c2ccccc2F)CC1`, the INHIBITION turned out to be 33.8%.

With `Cc1nn(C)c(C)c1C1CCCN1C(=O)Cc1cn2ccsc2n1` (stereo not drawn), the INHIBITION turned out to be 21.1%.

With `CCc1csc(C2CCCN(C(=O)c3cnn(CC)c3)C2)n1` (stereo not drawn), the INHIBITION was -19.7%.

With `O=C(c1ccncc1)N(CCO)Cc1cc(Br)ccc1F`, the INHIBITION was 35.6%.

As to `CCOc1ncccc1C(=O)N(C)C1CCN(c2ccccn2)CC1`, the INHIBITION is recorded as 15.6%.

In the case of `Cc1ccc(C(=O)NS(=O)(=O)c2ccccc2F)c(=O)[nH]1`, the INHIBITION was found to be 33.8%.

With `CCCN1CCc2[nH]cnc2C12CCN(C(=O)CCn1cccn1)CC2`, the INHIBITION is given as 54.8%.

Turning to `CC(Cn1cccn1)NC(=O)NCc1cccnc1OC1CCCC1` (stereo not drawn), the INHIBITION was found to be -21.7%.

For `O=C(NCc1cccnc1)C1CN(c2cnc3ccccc3n2)CCN1` (stereo not drawn), the INHIBITION is 37.8%.

For the compound `CCC[C@H]1CN(Cc2ccc(N(C)C)nc2)C[C@@H]1NC(=O)CCOC`, the INHIBITION is 62.2%.

Consider `Cc1nc(CO[C@H]2CN(C(=O)c3cccn3C)[C@@H]3COC[C@H]23)cs1`, for which the INHIBITION came out at 38.5%.

With `CCc1ccccc1Nc1noc2c1CN(C(=O)CCOC)CC2`, the INHIBITION was found to be -5.71%.
